# Hits are enriched below; roughly 0.86% of the tested compounds scored in any of these assays.
# A1 inhib: A1 inhibition; 0.51% of 21,000 active; caspase activation, % (concentration not given with the values); MEF A1-2A-BIM cells, caspase-Glo luminescence, 3 h; percent of clofoctol signal, DMSO as zero;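 active means most replicate scores above 10, or exactly half above 10 with mean activity above 10; inconclusive means mean activity below 10 while half the replicates exceed 10; inactive means most replicate scores below 10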;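 further: effector caspase 3 and 7 activity cleaving a DEVD luciferin substrate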
# BJeLR viab HTS: compounds reducing viability of BJeLR cells | BJeLR fibroblasts viability, CellTiterGlo ATP luminescence, 48 h; HRASV12, hTERT and SV40 LT/ST transformed | 0.64% of 30,000 active | viability loss activity score, % (test concentration not listed); in the data active means viability loss activity score above about 50%; inconclusive means no clear call, values can overlap the other calls; inactive means below about 35%;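 further: higher score means fewer live cells and less ATP luminescence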
# Numbers stand for hits; - = inactive; ? = inconclusive; . = not tested or not shown.
SMILES,A1 inhib,BJeLR viab HTS
C[C@H]1CN([C@@H](C)CO)C(=O)c2cccc(NS(=O)(=O)c3cn(C)cn3)c2O[C@@H]1CN(C)Cc1ccc(C(F)(F)F)cc1,.,-
CC1=NNC(=O)/C1=C\c1cn(-c2ccccc2)nc1-c1ccc(F)cc1,96,88
CCCOc1ccc2nc(NC(=O)OC)[nH]c2c1,-,58
C[C@@H]1O[C@@H](O[C@H]2[C@H](O[C@H]3[C@H](O)[C@@H](C(=O)O)O[C@@H](O[C@H]4CC[C@@]5(C)C(CC[C@]6(C)C5CC[C@]57OC[C@@]8(CCC(C)(C)CC85)[C@H](O)C[C@]76C)C4(C)C)[C@@H]3O[C@@H]3O[C@H](CO)[C@@H](O[C@@H]4OC[C@@H](O)[C@H](O)[C@H]4O)[C@H](O)[C@H]3O)O[C@H](CO)[C@H](O)[C@@H]2O)[C@H](O)[C@H](O)[C@H]1O (stereo not given in full),-,-
N#CC(C(=O)c1cccc(C(F)(F)F)c1)=C1SCCCCS1,-,-
O=C(NCC1(c2ccccc2)CCOCC1)c1ccc(Br)cc1,-,-
COC(=O)c1c(C)[nH]c(C)c1/C=C(\C#N)S(=O)(=O)c1ccc(Cl)cc1,-,-
C=C(C)C(=O)O[C@H]1[C@H]2C(=C)C(=O)O[C@@H]2C[C@@H](C)/C=C/C(=O)[C@](C)(O)[C@@H]1OC(C)=O,-,59
CCC(Sc1nc2cc3c(cc2c(=O)n1Cc1ccco1)OCO3)C(=O)Nc1ccccc1OC (stereo not given),-,-
Cc1ccc(S(=O)(=O)N(C)C[C@@H]2Oc3ccc(NS(=O)(=O)c4cccs4)cc3C(=O)N([C@@H](C)CO)C[C@@H]2C)cc1,-,-
COc1ccc(NC(=O)Nc2ccc3c(c2)C(=O)N([C@@H](C)CO)C[C@@H](C)[C@H](CN(C)S(=O)(=O)c2ccc(Cl)cc2)O3)cc1,-,-
C/C=C(/C)C(=O)O[C@H]1[C@H](OC(=O)/C=C/c2ccccc2)[C@@]23C(CC1(C)C)[C@]1(CCC4[C@@]5(C)CC[C@H](O[C@@H]6O[C@H](C(=O)O)[C@@H](O)[C@H](O[C@@H]7O[C@H](CO)[C@H](O)[C@H](O)[C@H]7O[C@@H]7O[C@@H](C)[C@H](O)[C@@H](O)[C@H]7O[C@@H]7OC[C@](O)(CO)[C@H]7O)[C@H]6O[C@@H]6O[C@H](CO)[C@H](O)[C@H](O)[C@H]6O)C(C)(C)C5CC[C@@]4(C)[C@]1(C)C[C@H]2O)O[C@H]3O (stereo not given in full),-,79.9
CCN1CCCC1CNC(=O)c1ccc2c(c1)sc1nc(-c3ccc(C)cc3)cn12 (stereo not given),-,95
O=C1CN(C(=O)/C=C/c2ccccc2)C(c2ccccc2)c2cc(Br)ccc2N1 (stereo not given),-,-
O=C(Nc1ccc(Cc2ccncc2)cc1)c1cc2ccccn2n1,.,-
N#CCSc1nc2ccccc2c(=O)n1CCCC(=O)NCc1ccco1,-,-
C[C@@H]1O[C@@H](O[C@H]2CC[C@@]3(C)C(CC[C@]4(C)C3CC=C3C5CC(C)(C)CC[C@]5(C(=O)O[C@@H]5O[C@H](CO)[C@@H](O)[C@H](O)[C@H]5O)CC[C@]34C(=O)O)C2(C)C)[C@H](O)[C@H](O)[C@H]1O (stereo not given in full),-,-
C=CCSc1nnc(Cc2cc(=O)[nH]c(=O)[nH]2)n1-c1ccc(OC)cc1,.,-
CC(C)n1c2ccccc2c2nnc(SCCCC(=O)c3ccc(F)cc3)nc21,-,-
CCCCC1CCC(C(=O)Nc2c3c(nn2-c2ccc(F)cc2)CS(=O)(=O)C3)CC1 (stereo not given),15.4,-
Cc1ccc(SC(=O)c2ccc(C#Cc3ccccc3)o2)cc1,-,-
CC(C)n1c(/C=C/[C@H](O)C[C@H](O)CC(=O)O)c(-c2ccc(F)cc2)c2ccccc21,-,56.3
C/C=C(/C)C(=O)O[C@H]1[C@H](OC(=O)/C(C)=C\C)[C@]2(CO)[C@H](O)C[C@]3(C)C(=CCC4[C@@]5(C)CC[C@H](OC6OC(C(=O)O)C(O)C(OC7OC(C)C(O)C(OC8OC(CO)C(O)C(O)C8O)C7O)C6O)C(C)(C)C5CC[C@]43C)[C@@H]2CC1(C)C (stereo not given in full),-,124.8
CCC(Sc1nc2cc3c(cc2c(=O)n1Cc1ccco1)OCO3)C(=O)NCc1ccc(C)cc1 (stereo not given),14.6,-
C[C@H](CO)N1C[C@H](C)[C@@H](CN(C)C(=O)Nc2ccc3c(c2)OCO3)Oc2ccc(NS(=O)(=O)c3ccc(F)cc3)cc2C1=O,-,-
SMILES,A1 inhib,BJeLR viab HTS
CSC(SC)=C(C#N)C(=O)c1cccc(C(F)(F)F)c1,47.7,?
Cc1ccc(CCNc2ccccc2)cn1,.,-
COc1ccc(-n2nc3c(c2NC(=O)/C=C\c2ccc4c(c2)OCO4)CS(=O)(=O)C3)cc1,-,-
N#CCSc1nc2cc(C(=O)NCc3ccccc3)ccc2c(=O)n1CCc1ccccc1,22,-
COc1cccc(-c2ncc(-c3ccccc3)o2)c1,-,-
Cc1ccc(-c2nn(-c3ccccc3)cc2/C=N/O)cc1,-,-
Cn1nc(-c2cccc(C3OCCO3)c2)c(=O)n(C)c1=S,-,-
C/C=C(\C)C(=O)OC1C(OC(=O)/C=C(/C)CC(=O)O)C2(CO)C(O)CC3(C)C(=CCC4C5(C)CCC(OC6OC(C(=O)O)C(O)C(OC7OC(C)C(O)C(OC8OC(CO)C(O)C(O)C8O)C7O)C6O)C(C)(C)C5CCC43C)C2CC1(C)C (stereo not given),-,66.8
CN(C)CCNC(=O)c1cc2c(s1)-c1ccc(Cl)cc1SC2,39.0,123.3
CCC(C)[C@H]1C(=O)O[C@H](C(C)C)C(=O)N(C)[C@@H](C(C)C)C(=O)O[C@H](C(C)C)C(=O)N(C)[C@@H](C(C)C)C(=O)O[C@H](CC(C)C)C(=O)N1C (stereo not given in full),44.9,79.2
CCC(Sc1nc2ccsc2c(=O)n1NC(=O)c1ccccc1)C(=O)Nc1cccc(C)c1 (stereo not given),-,-
COc1ccccc1N1CCN(C(=O)c2cnn(-c3ccc(Cl)cc3)c2C)CC1,-,-
C[C@H](CO)N1C[C@H](C)[C@@H](CN(C)S(=O)(=O)c2cn(C)cn2)Oc2ccc(NC(=O)C3CC3)cc2C1=O,-,-
C=C1C(=O)O[C@H]2C1C[C@@H](OC(C)=O)[C@@]1(C)[C@@H](OC(C)=O)C[C@@H](OC(C)=O)C(=C)[C@H]21 (stereo not given in full),-,-
Cc1noc(C)c1NC(=O)N(C)C[C@@H]1Oc2c(NC(=O)NC3CCCCC3)cccc2C(=O)N([C@@H](C)CO)C[C@@H]1C,.,-
CCc1c(C)c(C#N)c2nc3ccccc3n2c1NCCC(C)C,-,-
Cc1cc(C)nc(NC(N)=NCc2ccccc2Cl)n1,-,77.2
Cc1ccc(S(=O)(=O)N2CCCCCC2)cc1C,-,-
CCOC(=O)CCc1c(C)c(C#N)c2nc3ccccc3n2c1Cl,.,87.8

# Screening data as filed in PubChem BioAssay.
